Measured values from PubChem BioAssay (Tox21).
Results filed as inconclusive are left out. The source made the active and inactive calls. Unless noted, calls follow the shape of the dose curve; as a rule, active = well fitted curve in the direction sought with a large enough effect in the repeat runs; inconclusive = weak or mixed curves; inactive = no such curve, though single readings can be large; an effect the other way counts as inactive or inconclusive.

Experiments:
[1] = qHTS assay to identify small molecule agonists of the peroxisome proliferator-activated receptor delta (PPARd) signaling pathway - cell viability counter screen (AID 743211); also: nearly all actives have a fitted effect of over 55% in size; also: potency is read from the fitted curve at half-maximal effect
Method in brief: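 qHTS cell viability: PPARd-bla HEK293H; 17 h cpd, 37C; CellTiter-Glo, luminescence at 30 min RT.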

[2] = qHTS assay to identify small molecule antagonists of the peroxisome proliferator-activated receptor delta (PPARd) signaling pathway - cell viability counter screen (AID 743213); also: nearly all actives have a fitted effect of over 50% in size; also: potency is read from the fitted curve at half-maximal effect
Method in brief: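 Luminescence from CellTiter-Glo, added after the bla read and incubated 30 min at room temperature, gives viability of HEK293H PPARd-bla cells exposed to compounds for 17 h at 37 C with 300 nM L165041.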

[3] = qHTS assay to identify small molecule agonists of the farnesoid-X-receptor (FXR) signaling pathway - cell viability counter screen (AID 743218); also: nearly all actives have a fitted effect of over 45% in size; also: potency is read from the fitted curve at half-maximal effect
Method in brief: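 Cells were seeded, left 5 h at 37 C and 5% CO2, then dosed with compound in DMSO for 16 h. After the beta-lactamase FRET read, CellTiter-Glo was added and luminescence measured 30 min later.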

[4] = qHTS assay to identify small molecule antagonists of the farnesoid-X-receptor (FXR) signaling pathway - cell viability counter screen (AID 743221; active = well fitted cell-killing curve with a large enough effect in the repeat runs, not every such curve was filed as active; also: nearly all actives have a fitted effect of over 50% in size; also: potency is read from the fitted curve at half-maximal effect)
Method in brief: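 After a 5 h settling period, FXR-bla HEK 293T cells receive compound and chenodeoxycholic acid (50 uM final) and incubate 16 h at 37 C; CellTiter-Glo luminescence, read after 30 min at room temperature, reports cell viability.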

[5] = qHTS assay to identify small molecule agonists of the vitamin D receptor (VDR) signaling pathway - cell viability counter screen (AID 743224); also: nearly all actives have a fitted effect of over 50% in size; also: potency is read from the fitted curve at half-maximal effect
Method in brief: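 Cells: VDR-bla, 2,000/well, settled 4 h. Treatment: compounds in DMSO, 16 h, 37C/5% CO2. Readout: CellTiter-Glo luminescence after 30 min RT.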

[6] = qHTS assay to identify small molecule antagonists of the vitamin D receptor (VDR) signaling pathway - cell viability counter screen (AID 743225); also: nearly all actives have a fitted effect of over 50% in size; also: potency is read from the fitted curve at half-maximal effect
Method in brief: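 Parallel cytotoxicity test: VDR-UAS-bla HEK 293T, 3 nM (final) 1-alpha,25-dihydroxyvitamin D3 with test compound, 16 h, 37C. Endpoint is CellTiter-Glo luminescence in the same wells.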

[7] = qHTS assay to identify small molecule agonists of the NFkB signaling pathway - cell viability counter screen (AID 1159515; calls by dose curve; also: nearly all actives have a fitted effect of over 55% in size; also: potency is read from the fitted curve at half-maximal effect)
Method in brief: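 Cells are seeded (2,000 NFkB-bla ME-180 per well), rested overnight, and dosed with DMSO-dissolved compounds for 5 hr at 37 C. Viability is then read by CellTiter-Glo luminescence after 30 min at room temperature.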

[8] = qHTS assay to identify small molecule agonists of the endoplasmic reticulum stress response signaling pathway - cell viability counter screen (AID 1159517; calls by dose curve; also: nearly all actives have a fitted effect of over 50% in size; also: potency is read from the fitted curve at half-maximal effect)
Method in brief: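 After overnight attachment, ESRE-bla HeLa cells were treated with Tox21 library compounds for 5 hr. CellTiter-Glo luminescence, read 30 min post-addition at room temperature, reported viability.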

[9] = qHTS assay to identify small molecule antagonists of the retinoid-related orphan receptor gamma (ROR-gamma) signaling pathway - cell viability counter screen (AID 1159520); also: nearly all actives have a fitted effect of over 50% in size; also: potency is read from the fitted curve at half-maximal effect
Method in brief: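 Cytotoxicity was read from cellular ATP (CellTiter-Glo luminescence) after 16 hr at 37 C with 1 uM doxycycline induction. The inducer was added 2 hr after compound transfer to Tet-on ROR gamma CHO cells.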

[10] = target: Nuclear receptor ROR-gamma (Homo sapiens) (UniProt P51449); experiment: qHTS assay to identify small molecule antagonists of the retinoid-related orphan receptor gamma (ROR-gamma) signaling pathway (AID 1159521; also: nearly all actives have a fitted effect of over 50% in size; also: potency is read from the fitted curve at half-maximal effect)
Method in brief: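 Decreased RORE-driven luciferase luminescence indicates antagonism. Tet-on RORγ CHO cells received compound, then 1 uM final doxycycline 2 h later; signal read after 16 h incubation.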

[11] = target: Peroxisome proliferator-activated receptor delta (Homo sapiens) (UniProt Q03181); experiment: qHTS assay to identify small molecule agonists of the peroxisome proliferator-activated receptor delta (PPARd) signaling pathway (AID 743212; calls by dose curve)
Peroxisome proliferator-activated receptor delta (Homo sapiens), sequence (Q03181 whole entry, looked up): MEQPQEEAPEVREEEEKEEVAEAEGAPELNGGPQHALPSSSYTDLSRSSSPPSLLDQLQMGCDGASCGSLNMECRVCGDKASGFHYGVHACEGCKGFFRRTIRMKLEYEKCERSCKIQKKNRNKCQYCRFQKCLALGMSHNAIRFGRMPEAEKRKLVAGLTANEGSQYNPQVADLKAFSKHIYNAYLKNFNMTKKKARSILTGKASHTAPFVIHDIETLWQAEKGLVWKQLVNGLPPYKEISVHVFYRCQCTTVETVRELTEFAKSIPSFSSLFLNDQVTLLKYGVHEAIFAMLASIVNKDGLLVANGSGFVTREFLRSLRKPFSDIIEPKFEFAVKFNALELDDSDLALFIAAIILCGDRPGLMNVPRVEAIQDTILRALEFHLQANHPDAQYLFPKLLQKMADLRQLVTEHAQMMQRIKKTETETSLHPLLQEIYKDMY
Method in brief: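 Steps: seed PPARd-bla HEK293H cells; incubate 5 h, 37 C, 5% CO2; add compounds in DMSO; incubate, 37 C; add LiveBLAzer B/G FRET substrate; hold 2 h at room temperature; measure fluorescence.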

[12] = target: Peroxisome proliferator-activated receptor delta (Homo sapiens) (UniProt Q03181); experiment: qHTS assay to identify small molecule antagonists of the peroxisome proliferator-activated receptor delta (PPARd) signaling pathway (AID 743215; active = well fitted inhibition curve with a large enough effect in the signal ratio in the repeat runs, not every such curve was filed as active; the % refers to the signal ratio;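 also: cells stimulated with agonist L165041 at 300 nM final during compound exposure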; also: potency is read from the fitted curve at half-maximal effect)
Method in brief: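 Cells: HEK293H with a UAS-driven beta-lactamase reporter responsive to PPARd. Compounds were co-added with L165041 (300 nM, final) and incubated 17 h at 37 C before a 2 h room-temperature FRET substrate step and fluorescence reading.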

[13] = target: Bile acid receptor (Homo sapiens) (UniProt Q96RI1); experiment: qHTS assay to identify small molecule agonists of the farnesoid-X-receptor (FXR) signaling pathway (AID 743220; active = well fitted activation curve with a large enough effect in the signal ratio in the repeat runs, not every such curve was filed as active; the % refers to the signal ratio)
Bile acid receptor (Homo sapiens), sequence (Q96RI1 whole entry, looked up): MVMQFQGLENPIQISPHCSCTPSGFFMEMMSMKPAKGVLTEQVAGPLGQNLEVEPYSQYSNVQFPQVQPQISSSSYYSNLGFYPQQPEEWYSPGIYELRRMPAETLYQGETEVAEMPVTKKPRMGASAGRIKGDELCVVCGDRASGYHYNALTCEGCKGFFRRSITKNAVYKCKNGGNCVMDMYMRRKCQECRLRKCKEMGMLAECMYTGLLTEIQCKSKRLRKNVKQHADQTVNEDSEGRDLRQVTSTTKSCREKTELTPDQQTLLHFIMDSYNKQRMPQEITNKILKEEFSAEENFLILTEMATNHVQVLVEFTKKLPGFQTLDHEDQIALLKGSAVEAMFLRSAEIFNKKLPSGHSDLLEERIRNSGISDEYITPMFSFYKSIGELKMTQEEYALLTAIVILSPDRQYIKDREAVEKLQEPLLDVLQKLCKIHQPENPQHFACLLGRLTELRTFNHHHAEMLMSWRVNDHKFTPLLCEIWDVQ
Method in brief: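 FXR-UAS-bla HEK 293T cells carrying a UAS-driven beta-lactamase reporter were plated for 5 h at 37C/5% CO2, then exposed to DMSO-dissolved Tox21 10K compounds for 16 h at 37C. A LiveBLAzer B/G FRET substrate was loaded for 2 h at room temperature before fluorescence reading.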

[14] = target: Vitamin D3 receptor (Homo sapiens) (UniProt P11473); experiment: qHTS assay to identify small molecule antagonists of the vitamin D receptor (VDR) signaling pathway (AID 743223; active = well fitted inhibition curve with a large enough effect in the signal ratio in the repeat runs, not every such curve was filed as active; the % refers to the signal ratio; also: potency is read from the fitted curve at half-maximal effect)
Vitamin D3 receptor (Homo sapiens), sequence (P11473 whole entry, looked up): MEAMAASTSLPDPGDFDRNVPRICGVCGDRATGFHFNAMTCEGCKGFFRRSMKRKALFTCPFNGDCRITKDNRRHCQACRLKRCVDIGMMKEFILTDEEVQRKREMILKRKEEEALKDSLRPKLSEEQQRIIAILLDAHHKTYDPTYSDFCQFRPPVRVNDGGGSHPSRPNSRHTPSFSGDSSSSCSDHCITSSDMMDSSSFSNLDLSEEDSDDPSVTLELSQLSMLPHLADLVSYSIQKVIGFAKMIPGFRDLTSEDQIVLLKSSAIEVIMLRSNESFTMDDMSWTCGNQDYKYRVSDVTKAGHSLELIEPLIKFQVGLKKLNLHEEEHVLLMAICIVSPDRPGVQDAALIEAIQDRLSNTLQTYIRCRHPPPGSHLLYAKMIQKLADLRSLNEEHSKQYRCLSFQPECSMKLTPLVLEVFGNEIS
Method in brief: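 Reporter line VDR-bla; stimulus 1alpha,25-(OH)2 vitamin D3, 3 nM final; compound co-addition, 16 h 37C/5% CO2; LiveBLAzer B/G substrate 2 h RT; fluorescence intensity.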

[15] = qHTS assay to identify small molecule agonists of the AP-1 signaling pathway - cell viability counter screen (AID 1159525; calls by dose curve; also: nearly all actives have a fitted effect of over 55% in size; also: potency is read from the fitted curve at half-maximal effect)
Method in brief: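 Intracellular ATP by Cell Titer Glo luminescence (30 min, RT) in the same ME-180 AP-1-bla wells after the 5 h compound exposure at 37 °C. Normalised to tetra n-octyl ammonium bromide and DMSO controls.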

[16] = qHTS assay to identify small molecule agonists of the AP-1 signaling pathway (AID 1159526; calls by dose curve)
[17] = target: Bile acid receptor (Homo sapiens) (UniProt Q96RI1); experiment: qHTS assay to identify small molecule antagonists of the farnesoid-X-receptor (FXR) signaling pathway (AID 743217; active = well fitted inhibition curve with a large enough effect in the signal ratio in the repeat runs, not every such curve was filed as active; the % refers to the signal ratio)
Method in brief: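 Cells carrying a UAS-driven beta-lactamase reporter (GeneBLAzer FXR-UAS-bla HEK 293T) were plated and rested 5 h at 37 °C. Compounds in DMSO were added alongside chenodeoxycholic acid agonist at 50 uM final and left 16 h at 37 °C before FRET substrate readout.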

[18] = target: Vitamin D3 receptor (Homo sapiens) (UniProt P11473); experiment: qHTS assay to identify small molecule agonists of the vitamin D receptor (VDR) signaling pathway (AID 743222; calls by dose curve)
Method in brief: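 Cells carrying a VDR-driven beta-lactamase reporter are seeded at 2,000 per well and rested 4 h. Compounds in DMSO are added for 16 h at 37C, and FRET substrate fluorescence is measured after 2 h at room temperature.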

[19] = target: Retinoic acid receptor RXR-alpha (Homo sapiens) (UniProt P19793); experiment: qHTS assay to identify small molecule agonists of the RXR signaling pathway (AID 1159527; calls by dose curve; also: nearly all actives have a fitted effect of over 35% in size; also: potency is read from the fitted curve at half-maximal effect)
Retinoic acid receptor RXR-alpha (Homo sapiens), sequence (P19793 whole entry, looked up): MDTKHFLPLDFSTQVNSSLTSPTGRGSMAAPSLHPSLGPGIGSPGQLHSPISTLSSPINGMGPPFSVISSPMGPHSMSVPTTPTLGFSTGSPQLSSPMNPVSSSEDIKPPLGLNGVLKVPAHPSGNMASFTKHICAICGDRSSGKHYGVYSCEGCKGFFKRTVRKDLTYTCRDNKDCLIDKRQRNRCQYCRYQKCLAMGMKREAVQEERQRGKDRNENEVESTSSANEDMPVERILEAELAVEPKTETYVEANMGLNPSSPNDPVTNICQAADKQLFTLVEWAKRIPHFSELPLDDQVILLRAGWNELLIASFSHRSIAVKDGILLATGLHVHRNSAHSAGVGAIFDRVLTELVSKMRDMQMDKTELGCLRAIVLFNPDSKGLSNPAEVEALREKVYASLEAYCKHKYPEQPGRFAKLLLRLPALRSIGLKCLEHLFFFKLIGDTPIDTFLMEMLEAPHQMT
Method in brief: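 16 hr incubation of compound-treated RXR-alpha-UAS-bla HEK 293T cells (2% charcoal-stripped FBS, 37 C) preceded a 2 hr room-temperature LiveBLAzer FRET substrate step and blue/green fluorescence measurement.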

Measured: Potency

O=C(Nc1cccc(C(F)(F)F)c1)c1cc(Br)cc(Br)c1O
active: [1] 6.16 µM | [2] 6.92 µM | [3] 4.36 µM | [4] 11 µM | [5] 2.19 µM | [6] 17.4 µM | [7] 54.9 µM | [8] 24.5 µM | [9] 10.9 µM | [10] 1.37 µM

[O-][n+]1ccccc1SSc1cccc[n+]1[O-]
active: [1] 0.13 µM | [2] 0.206 µM | [4] 0.206 µM | [7] 0.233 µM | [8] 4.14 µM | [9] 0.103 µM | [10] 0.058 µM
inactive: [11]

O=C(N/N=C/c1ccccc1O)c1ccncc1
inactive: [3] | [13] | [4] | [7] | [8] | [9] | [15]
active: [12] 2.11 µM | [14] 19 µM | [10] 23.7 µM

CCc1oc2ccccc2c1C(=O)c1cc(Br)c(O)c(Br)c1
inactive: [7] | [8] | [9] | [15]

[Cl][Bi]([Cl])([c]1ccccc1)([c]1ccccc1)[c]1ccccc1
active: [1] 5.46 µM | [2] 4.87 µM | [3] 5.46 µM | [4] 10.9 µM | [6] 2.44 µM | [7] 54.6 µM | [8] 38.7 µM | [9] 12.1 µM | [10] 2.16 µM

NNc1nc(-c2ccc([N+](=O)[O-])cc2)cs1
active: [9] 30.6 µM | [10] 10.9 µM
inactive: [4] | [14] | [7] | [8] | [15]

Nc1ccc2c3c(cccc13)-c1ccccc1-2
inactive: [4] | [7] | [8] | [9] | [10] | [15]
active: [1] 55.5 µM | [2] 49.5 µM

Cc1oc(-c2ccccc2)nc1CCC(=O)c1ccc(CC2SC(=O)NC2=O)cc1 (stereo unspecified)
inactive: [1] | [2] | [3] | [4] | [14] | [5] | [7] | [8] | [9] | [15] | [16]

Nc1c(Cl)cc(Cl)cc1Cl
inactive: [1] | [11] | [12] | [17] | [3] | [13] | [4] | [18] | [6] | [7] | [8] | [9] | [15] | [16]
active: [19] 12.1 µM

CC(C)(C)CC(C)(C)c1ccc(O)c(Cc2ccc(Cl)cc2Cl)c1
active: [1] 26.6 µM | [2] 26.6 µM | [4] 33.5 µM | [5] 23.7 µM | [6] 15.1 µM | [7] 16.9 µM | [8] 21.3 µM | [9] 23.7 µM | [10] 18.8 µM | [15] 15.1 µM

CCCCCCCCCCCCCCCCCC[N+](C)(C)C
active: [1] 13.8 µM | [2] 27.6 µM | [4] 55.1 µM | [5] 24.6 µM | [6] 3.9 µM | [7] 55.1 µM | [8] 49.1 µM | [9] 54.6 µM | [10] 6.13 µM | [15] 49.1 µM

CCC1OCC(COc2ccc(Oc3ccccc3)cc2)O1 (stereo unspecified)
inactive: [1] | [4] | [18] | [14] | [6] | [7] | [8] | [9] | [10] | [15]

Cc1cccc(S(=O)(=O)O)c1C
inactive: [1] | [11] | [2] | [3] | [4] | [18] | [5] | [6] | [7] | [8] | [9] | [15] | [16]

CCCC(C)c1ccccc1O (stereo unspecified)
inactive: [1] | [11] | [2] | [12] | [17] | [3] | [13] | [4] | [18] | [14] | [6] | [7] | [8] | [9] | [10] | [19]

CCCCCCCC[N+](CCCCCCCC)(CCCCCCCC)CCCCCCCC
active: [1] 6.15 µM | [2] 6.9 µM | [4] 21.8 µM | [5] 8.69 µM | [7] 24.5 µM | [8] 43.6 µM | [9] 8.62 µM | [10] 6.1 µM | [15] 15.5 µM

O=[N+]([O-])c1ccccc1Nc1ccccc1
inactive: [1] | [2] | [3] | [4] | [18] | [14] | [5] | [6] | [7] | [8] | [9] | [15] | [16] | [19]

N=C1N=C(N)c2cc3ccccc3cc21
active: [3] 44.8 µM | [4] 54.9 µM | [5] 49 µM | [7] 49 µM | [8] 8.71 µM | [9] 30.6 µM | [10] 30.6 µM | [15] 49 µM

C[C@]12CCC(=O)C=C1CC[C@@H]1[C@@H]2[C@@H](O)C[C@@]2(C)[C@H]1CC[C@]2(O)C(=O)COC(=O)CCC(=O)O
inactive: [1] | [2] | [17] | [13] | [4] | [18] | [14] | [5] | [6] | [7] | [8] | [9] | [15] | [16]
